In PubChem BioAssay (Tox21):
Values without a mark were called inactive. Inconclusive results are not listed. Entries that show only a call come without a potency. Calls of active or inactive are those of the source. Calls follow the shape of the dose curve; as a rule, active = well fitted curve in the direction sought with a large enough effect in the repeat runs; inconclusive = weak or mixed curves; inactive = no such curve, though single readings can be large; an effect the other way counts as inactive or inconclusive.

Columns and labels:
[1] = A CellTox Green Cytotoxicity Assay to monitor cytotoxicity in HEK293 cells - 24 hour (AID 1224875); also: series mostly up to about 77 µM; nearly all actives have a fitted effect of over 45% in size
Summary of the method: (§1)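 Fluorescence intensity, read at 0, 8, 16, 24, 32 and 40 h of compound treatment, reflected dye binding to DNA of dead HEK293 cells; compounds (23 nL, DMSO) were added 5 h after plating cells with reagent.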

[2] = A CellTox Green Cytotoxicity Assay to monitor cytotoxicity in HepG2 cells - 16 hour (AID 1224876); also: nearly all actives have a fitted effect of over 45% in size; also: potency is read from the fitted curve at half-maximal effect
Summary of the method: (§2)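 Using 1536-well format, dye-containing HepG2 suspension was seeded, allowed 5 h at 37 C/5% CO2, dosed by pintool with compounds, positive and negative controls, and imaged for fluorescence across 40 h.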

[3] = A CellTox Green Cytotoxicity Assay to monitor cytotoxicity in HepG2 cells - 24 hour (AID 1224878); also: nearly all actives have a fitted effect of over 45% in size; also: potency is read from the fitted curve at half-maximal effect
Summary of the method: as §2

[4] = A CellTox Green Cytotoxicity Assay to monitor cytotoxicity in HepG2 cells - 40 hour (AID 1224879); also: nearly all actives have a fitted effect of over 40% in size; also: potency is read from the fitted curve at half-maximal effect
Summary of the method: as §2

[5] = qHTS RealTime-Glo MT Cell Viability Assay in HEK293 cells - 0 hour (AID 1224880); also: top concentration of the series differs between compounds; nearly all actives have a fitted effect of over 45% in size
Summary of the method: (§3)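 Viable HEK293 cells reduce a cell-permeant prosubstrate; the product diffuses out and is consumed by NanoLuc in the medium to give light. Compounds went in after a 5 h incubation and plates were read over the treatment course.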

[6] = A CellTox Green Cytotoxicity Assay to monitor cytotoxicity in HEK293 cells - 32 hour (AID 1224881); also: nearly all actives have a fitted effect of over 40% in size
Summary of the method: as §1

[7] = A CellTox Green Cytotoxicity Assay to monitor cytotoxicity in HepG2 cells - 0 hour (AID 1224882); also: nearly all actives have a fitted effect of over 35% in size
Summary of the method: as §2

[8] = A CellTox Green Cytotoxicity Assay to monitor cytotoxicity in HepG2 cells - 32 hour (AID 1224883); also: nearly all actives have a fitted effect of over 50% in size; also: potency is read from the fitted curve at half-maximal effect
Summary of the method: as §2

[9] = A CellTox Green Cytotoxicity Assay to monitor cytotoxicity in HEK293 cells - 16 hour (AID 1224888); also: nearly all actives have a fitted effect of over 35% in size
Summary of the method: as §1

[10] = qHTS RealTime-Glo MT Cell Viability Assay in HepG2 cells - 0 hour (AID 1224889); also: nearly all actives have a fitted effect of over 50% in size
Summary of the method: (§4)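 Cells + NanoLuc/prosubstrate dispensed (600 cells/well) → 5 h at 37 C/5% CO2 → compounds in DMSO transferred → 40 h incubation at 37 C, luminescence read at 0, 8, 16, 24, 32, 40 h.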

[11] = A CellTox Green Cytotoxicity Assay to monitor cytotoxicity in HepG2 cells - 8 hour (AID 1224890); also: nearly all actives have a fitted effect of over 45% in size; also: potency is read from the fitted curve at half-maximal effect
Summary of the method: as §2

[12] = qHTS assay to identify small molecule antagonists of the estrogen receptor alpha (ER-alpha) signaling pathway using the BG1 cell line in the presence of 0.1 nM 17-beta-estradiol - cell viability counter screen (AID 1259241); also: nearly all actives have a fitted effect of over 40% in size; also: potency is read from the fitted curve at half-maximal effect
Summary of the method: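 Following 5 days in phenol red-free medium with charcoal-stripped serum, VM7Luc4E2 cells received test compounds alongside 0.1 nM 17beta-estradiol (final) at 37C for 22 hr. Live cells were then quantified via protease-substrate fluorescence.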

[13] = qHTS assay to identify small molecule antagonists of the androgen receptor (AR) signaling pathway using the MDA cell line in the presence of 0.5 nM R1881 - cell viability counter screen (AID 1259242); also: nearly all actives have a fitted effect of over 45% in size; also: potency is read from the fitted curve at half-maximal effect
Summary of the method: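 Viability of MDA-kb2 cells was multiplexed with the luciferase AR readout; after 16 hr with compounds and R1881 at 0.5 nM final, CellTiter-Fluor fluorescence was recorded.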

[14] = qHTS RealTime-Glo MT Cell Viability Assay in HEK293 cells - 40 hour (AID 1224874); conditions: RealTime-Glo luminescence; max response: active compounds read low; also: nearly all actives have a fitted effect of over 50% in size; also: potency is read from the fitted curve at half-maximal effect
Summary of the method: as §3

[15] = A CellTox Green Cytotoxicity Assay to monitor cytotoxicity in HEK293 cells - 8 hour (AID 1224884); also: nearly all actives have a fitted effect of over 35% in size
Summary of the method: as §1

[16] = qHTS RealTime-Glo MT Cell Viability Assay in HEK293 cells - 24 hour (AID 1224886); also: top concentration of the series differs between compounds; nearly all actives have a fitted effect of over 50% in size
Summary of the method: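 Tox21 10K qHTS, HEK293, 600 cells/well, RealTime-Glo reagent co-dispensed with cells; 5 h preincubation, compound by pintool, 37 C, luminescence at 0–40 h.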

[17] = qHTS RealTime-Glo MT Cell Viability Assay in HEK293 cells - 8 hour (AID 1224887); also: nearly all actives have a fitted effect of over 50% in size; also: potency is read from the fitted curve at half-maximal effect
Summary of the method: as §3

[18] = qHTS RealTime-Glo MT Cell Viability Assay in HepG2 cells - 16 hour (AID 1224885); also: nearly all actives have a fitted effect of over 50% in size
Summary of the method: as §4

[19] = qHTS RealTime-Glo MT Cell Viability Assay in HepG2 cells - 32 hour (AID 1224877); also: nearly all actives have a fitted effect of over 55% in size; also: potency is read from the fitted curve at half-maximal effect
Summary of the method: as §4

For `COC(=O)C1=C(C)NC(C)=C(C(=O)OCCN2CCN(C(c3ccccc3)c3ccccc3)CC2)C1c1cccc([N+](=O)[O-])c1` (stereo not drawn), the Potency [1] was “inactive”, the Potency [2] was “inactive” and the Potency [3] was “inactive”. For the same molecule, the Potency [4] was “inactive”, the Potency [5] was “inactive” and the Potency [6] was “inactive”. For the same molecule, the Potency [7] was “inactive”, the Potency [8] was “inactive” and the Potency [9] was “inactive”. For the same molecule, the Potency [10] was “inactive”, the Potency [11] was “inactive” and the Potency [12] was “inactive”. The Potency [13] was “inactive”.

With `CCCCN(CCCC)CC(O)c1cc(Cl)cc2c1-c1ccc(Cl)cc1/C2=C/c1ccc(Cl)cc1` (stereo not drawn) the max response [14] was -17.2%, the Potency [1] was “inactive” and the Potency [2] was 21.3 µM (active). For the same molecule, the Potency [4] was 23.9 µM (active), the Potency [5] was “inactive” and the Potency [6] was “inactive”. The Potency [7] was “inactive”, the Potency [8] was 23.9 µM (active) and the Potency [15] was “inactive”. The Potency [16] was “inactive”, the Potency [17] was “inactive” and the Potency [9] was “inactive”. For the same molecule, the Potency [10] was “inactive”, the Potency [11] was 13.4 µM (active) and the Potency [13] was “inactive”.

For `CC(C)=CCC1=C(O)c2ccccc2C(=O)C1=O`, the Potency [14] was 24.4 µM (active), the Potency [1] was “inactive” and the Potency [2] was “inactive”. For the same molecule, the Potency [3] was “inactive”, the Potency [4] was “inactive” and the Potency [5] was “inactive”. For the same molecule, the Potency [6] was “inactive”, the Potency [7] was “inactive” and the Potency [8] was “inactive”. The Potency [15] was “inactive”, the Potency [18] was “inactive” and the Potency [9] was “inactive”. The Potency [11] was “inactive”.

For `COc1cc(S(=O)(=O)O)c(C)cc1N=Nc1c(O)ccc2cc(S(=O)(=O)O)ccc12`, the max response [14] was -10.3%, the Potency [1] was “inactive” and the Potency [2] was “inactive”. For the same molecule, the Potency [3] was “inactive”, the Potency [4] was “inactive” and the Potency [5] was “inactive”. For the same molecule, the Potency [6] was “inactive”, the Potency [7] was “inactive” and the Potency [8] was “inactive”. For the same molecule, the Potency [15] was “inactive”, the Potency [16] was “inactive” and the Potency [17] was “inactive”. The Potency [9] was “inactive”, the Potency [12] was 21.7 µM (active) and the Potency [13] was 24.3 µM (active).

In the case of `CCCC(=O)OC(C)(C)Cc1ccccc1`, the max response [14] is reported as -22.8%, the Potency [1] is reported as “inactive” and the Potency [19] is reported as “inactive”. The Potency [5] was “inactive”, the Potency [6] was “inactive” and the Potency [7] was “inactive”. For the same molecule, the Potency [15] was “inactive”, the Potency [16] was “inactive” and the Potency [17] was “inactive”. The Potency [9] was “inactive”, the Potency [10] was “inactive” and the Potency [12] was “inactive”.

With `Cc1cc(C(C)(C)C)c(O)c(C)c1Cn1c(=O)n(Cc2c(C)cc(C(C)(C)C)c(O)c2C)c(=O)n(Cc2c(C)cc(C(C)(C)C)c(O)c2C)c1=O` the Potency [1] was “inactive”, the Potency [2] was “inactive” and the Potency [3] was “inactive”. The Potency [4] was “inactive”, the Potency [5] was “inactive” and the Potency [6] was “inactive”. For the same molecule, the Potency [7] was “inactive”, the Potency [8] was “inactive” and the Potency [15] was “inactive”. The Potency [9] was “inactive”, the Potency [10] was “inactive” and the Potency [11] was “inactive”. The Potency [12] was “inactive” and the Potency [13] was “inactive”.

With `Cc1ccc(O)c(O)c1` the Potency [2] was “inactive”, the Potency [19] was “inactive” and the Potency [3] was “inactive”. The Potency [5] was “inactive”, the Potency [7] was “inactive” and the Potency [8] was “inactive”. For the same molecule, the Potency [18] was “inactive”, the Potency [10] was “inactive” and the Potency [13] was “inactive”.

With `CC(C)(C)NSc1nc2ccccc2s1` the max response [14] was 8.62%, the Potency [1] was “inactive” and the Potency [2] was “inactive”. The Potency [3] was “inactive”, the Potency [5] was “inactive” and the Potency [6] was “inactive”. The Potency [7] was “inactive”, the Potency [8] was “inactive” and the Potency [15] was “inactive”. The Potency [18] was “inactive”, the Potency [16] was “inactive” and the Potency [17] was “inactive”. The Potency [9] was “inactive”, the Potency [10] was “inactive” and the Potency [11] was “inactive”. The Potency [12] was “inactive”.

In the case of `CN(C)Cc1cc(C(C)(C)C)c(O)c(C(C)(C)C)c1`, the max response [14] is reported as -1.74%, the Potency [1] is reported as “inactive” and the Potency [2] is reported as “inactive”. The Potency [3] was “inactive”, the Potency [4] was “inactive” and the Potency [5] was “inactive”. For the same molecule, the Potency [6] was “inactive”, the Potency [7] was “inactive” and the Potency [8] was “inactive”. For the same molecule, the Potency [15] was “inactive”, the Potency [18] was “inactive” and the Potency [16] was “inactive”. For the same molecule, the Potency [17] was “inactive”, the Potency [9] was “inactive” and the Potency [10] was “inactive”. For the same molecule, the Potency [11] was “inactive”, the Potency [12] was “inactive” and the Potency [13] was “inactive”.

With `CN(C)[C@@H](CCOc1cccc2ccccc12)c1ccccc1` the Potency [5] was “inactive”, the Potency [7] was “inactive” and the Potency [15] was “inactive”. For the same molecule, the Potency [10] was “inactive” and the Potency [12] was “inactive”.

For `C=C(CC)C(=O)c1ccc(OCC(=O)O)c(Cl)c1Cl`, the Potency [1] was “inactive”, the Potency [2] was “inactive” and the Potency [19] was “inactive”. For the same molecule, the Potency [3] was “inactive”, the Potency [4] was “inactive” and the Potency [5] was “inactive”. The Potency [6] was “inactive”, the Potency [7] was “inactive” and the Potency [8] was “inactive”. For the same molecule, the Potency [15] was “inactive”, the Potency [18] was “inactive” and the Potency [16] was “inactive”. The Potency [17] was “inactive”, the Potency [9] was “inactive” and the Potency [11] was “inactive”. The Potency [12] was “inactive” and the Potency [13] was “inactive”.

With `CCC(CC)(CC(=O)Nc1cccc(/C=C/c2nc(C3CCC3)cs2)c1)C(=O)O` the max response [14] was -19.8%, the Potency [1] was “inactive” and the Potency [2] was “inactive”. For the same molecule, the Potency [19] was “inactive”, the Potency [6] was “inactive” and the Potency [7] was “inactive”. For the same molecule, the Potency [8] was “inactive”, the Potency [18] was “inactive” and the Potency [17] was “inactive”. The Potency [9] was “inactive”, the Potency [10] was “inactive” and the Potency [11] was “inactive”. For the same molecule, the Potency [12] was “inactive” and the Potency [13] was “inactive”.

For `O=c1[nH]c2ccccc2n1CCCN1CCN(C(c2ccccc2)c2ccccc2)CC1`, the Potency [14] was 12 µM (active), the Potency [1] was “inactive” and the Potency [19] was 26.8 µM (active). For the same molecule, the Potency [3] was 23.9 µM (active), the Potency [5] was “inactive” and the Potency [6] was “inactive”. For the same molecule, the Potency [7] was “inactive”, the Potency [8] was 23.9 µM (active) and the Potency [17] was 21.3 µM (active). The Potency [9] was “inactive”, the Potency [10] was “inactive” and the Potency [12] was “inactive”. For the same molecule, the Potency [13] was “inactive”.

In the case of `S=c1nccc[nH]1`, the Potency [1] is reported as “inactive”, the Potency [2] is reported as “inactive” and the Potency [19] is reported as “inactive”. For the same molecule, the Potency [5] was “inactive”, the Potency [6] was “inactive” and the Potency [7] was “inactive”. For the same molecule, the Potency [8] was “inactive”, the Potency [15] was “inactive” and the Potency [18] was “inactive”. For the same molecule, the Potency [16] was “inactive”, the Potency [17] was “inactive” and the Potency [9] was “inactive”. The Potency [10] was “inactive”, the Potency [12] was “inactive” and the Potency [13] was “inactive”.

For `Nc1nc(-c2ccccc2)cs1`, the Potency [1] was “inactive”, the Potency [2] was “inactive” and the Potency [19] was “inactive”. For the same molecule, the Potency [3] was “inactive”, the Potency [4] was “inactive” and the Potency [5] was “inactive”. For the same molecule, the Potency [6] was “inactive”, the Potency [7] was “inactive” and the Potency [8] was “inactive”. For the same molecule, the Potency [15] was “inactive”, the Potency [18] was “inactive” and the Potency [16] was “inactive”. For the same molecule, the Potency [17] was “inactive”, the Potency [9] was “inactive” and the Potency [10] was “inactive”. For the same molecule, the Potency [12] was “inactive” and the Potency [13] was “inactive”.

For `O=C1NC(=O)[C@@H]2CC=CC[C@H]12`, the Potency [1] was “inactive”, the Potency [2] was “inactive” and the Potency [19] was “inactive”. For the same molecule, the Potency [5] was “inactive”, the Potency [6] was “inactive” and the Potency [7] was “inactive”. The Potency [15] was “inactive”, the Potency [18] was “inactive” and the Potency [17] was “inactive”. For the same molecule, the Potency [9] was “inactive”, the Potency [12] was “inactive” and the Potency [13] was “inactive”.
